# Rows were chosen to be rich in hits. Some 11% of all compounds tested hit in one or more screens of this group.
# L3MBTL1 block: inhibitors of human L3MBTL1; 230,000 compounds, 0.66% hits; Q9Y468; Potency, µM (doses to about 57.1 µM), for inactives: top-dose activity, negative = inhibition, actives largely listed as inhibitors; AlphaScreen L3MBTL1–H3K9me1 peptide binding; note: potency is the fitted concentration of half-maximal effect; % is set by controls: 0 for no effect and ±100 for the full control effect; nearly all actives have a fitted effect of over 60% in size
# Target sequence (Q9Y468 whole entry, looked up): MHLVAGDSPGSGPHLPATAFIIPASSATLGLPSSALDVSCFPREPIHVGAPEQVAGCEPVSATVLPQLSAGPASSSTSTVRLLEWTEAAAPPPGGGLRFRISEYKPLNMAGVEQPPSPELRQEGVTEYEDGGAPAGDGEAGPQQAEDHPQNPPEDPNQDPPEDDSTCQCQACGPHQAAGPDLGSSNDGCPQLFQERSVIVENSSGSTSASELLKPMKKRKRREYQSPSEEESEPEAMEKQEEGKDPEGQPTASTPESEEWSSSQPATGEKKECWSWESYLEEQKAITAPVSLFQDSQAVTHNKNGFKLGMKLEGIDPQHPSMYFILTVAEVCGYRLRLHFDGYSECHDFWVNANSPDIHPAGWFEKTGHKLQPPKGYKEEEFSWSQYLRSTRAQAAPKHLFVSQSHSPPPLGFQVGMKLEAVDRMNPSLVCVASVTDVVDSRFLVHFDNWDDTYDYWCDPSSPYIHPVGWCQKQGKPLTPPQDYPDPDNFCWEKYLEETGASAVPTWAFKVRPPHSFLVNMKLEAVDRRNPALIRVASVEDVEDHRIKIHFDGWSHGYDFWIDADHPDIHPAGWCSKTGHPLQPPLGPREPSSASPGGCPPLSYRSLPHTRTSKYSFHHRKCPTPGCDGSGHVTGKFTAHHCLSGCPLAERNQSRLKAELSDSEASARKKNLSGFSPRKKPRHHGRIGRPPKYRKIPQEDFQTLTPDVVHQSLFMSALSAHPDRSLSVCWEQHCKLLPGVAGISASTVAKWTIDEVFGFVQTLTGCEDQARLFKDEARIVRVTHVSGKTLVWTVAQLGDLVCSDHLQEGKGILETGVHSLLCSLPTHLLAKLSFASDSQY
#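 AlphaScreen proximity signal between nickel-chelate acceptor and streptavidin donor beads (final 10 ug/mL) reports binding of 50 nM L3MBTL1 to 75 nM biotin-H3 K9me1 peptide; complex incubated with compounds 30 min at room temperature; cefsulodin titration as control.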
# G9a inh: inhibitors of human histone lysine methyltransferase G9a. Q96KQ7. G9a H3K9 monomethylation, AlphaScreen, 2 h. Potency, µM (highest dose often 102 µM), inactives show top-dose activity, negative = inhibition, hits mostly inhibitors. 350,000 compounds, 8.8% hits. AID 504332; note: potency is the fitted concentration of half-maximal effect; % is set by controls: 0 for no effect and ±100 for the full control effect; nearly all actives have a fitted effect of over 75% in size
#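 Using a bead-based AlphaScreen, monomethylated H3K9 product from 2 h room-temperature reactions (G9a 20 nM, peptide 500 nM, SAM 20 uM) was detected with 0.5 ug/mL rabbit anti-H3K9me1 antibody.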
# HP1b binding inh: blocks HP1-beta chromodomain binding to methylated histone tails; P83916; AlphaScreen HP1-beta / biotin-H3K9me3 peptide binding; Potency, µM (titrated, usually from 114 µM), for the others: top-dose activity change, negative = inhibition, actives largely listed as inhibitors; 390,000 compounds, 0.56% hits; note: potency is the fitted concentration of half-maximal effect; nearly all actives have a fitted effect of over 70% in size
#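 Compound inhibition of the preformed complex between 50 nM HP1-beta and 50 nM biotinylated H3K9me3 peptide was read by AlphaScreen. Buffer was PBS pH 7.4 with 0.01% Tween-20. Incubations ran 30 min at room temperature, with 10 ug/mL donor/acceptor beads.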
# JMJD2A Tudor: JMJD2A Tudor domain (human) inhibition | O75164 | AlphaScreen JMJD2A-Tudor / H3K4me3 peptide binding | Potency, µM (series often up to 114 µM), without a hit: at the highest dose activity change, negative = inhibition, usual class: inhibitors | 390,000 compounds, 4.4% hits | AID 504339; note: potency is the fitted concentration of half-maximal effect; % is set by controls: 0 for no effect and ±100 for the full control effect; nearly all actives have a fitted effect of over 50% in size
# PI5P4Ka inh: PI5P4K alpha (human) kinase inhibition | AID 652105 | 330,000 compounds, 1.2% hits | PI5P4Kalpha enzyme, ADP-Glo luminescence, 60 min; stronger effect = lower value | max response, %; active = max response of -50% or lower; inconclusive = between -30% and -50%; inactive = -30% or higher; note: value at the top dose of about 77 µM; % is set by controls: 0 for no effect and ±100 for the full control effect
#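 qHTS, 1536-well: enzyme/substrate mix, compound by pin tool, 5 microM ATP final; RT 60 min; ADP-Glo reagents 1 (45 min) then 2 (30 min); luminescence.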
# BAZ2B inh: inhibitors of human BAZ2B bromodomain; Q9UIF8; Potency, µM (doses to about 114 µM), for the others: at the top dose activity change, negative = inhibition, usual class: inhibitors; AID 504333; AlphaScreen BAZ2B-H3K14Ac peptide displacement; 360,000 compounds, 4.4% hits; note: potency is the fitted concentration of half-maximal effect; % is set by controls: 0 for no effect and ±100 for the full control effect; nearly all actives have a fitted effect of over 60% in size
#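 AlphaScreen displacement of biotin-H3(5-23)K14Ac peptide (50 nM final) from BAZ2B (50 nM final) in PBS pH 7.4, 0.01% Tween-20; complex preformed 30 min RT, then compounds (top 110 uM) 30 min RT, beads 20 min dark.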
# The depositor's hits bear a star; u = inconclusive; x = not tested or not shown; [ ] = remark or other dose. Unless noted, calls come from the whole dose curve; as a rule, active = well fitted inhibition curve with a large enough effect; inconclusive = small, poorly fitted or top-dose-only effect; inactive = no such curve, though single readings can be large or run the other way.
SMILES,L3MBTL1 block,G9a inh,HP1b binding inh,JMJD2A Tudor,PI5P4Ka inh,BAZ2B inh
Cc1cc(C)c2c(CN3CCCC3)cc(=O)oc2c1,x,x,x,x,6,x
Cc1cccc(Nc2nnc(SCC(=O)Nc3ccc(C(=O)O)cc3)s2)c1,15%,-27%,15%,-5%,-19,-5%
COc1ccc(N2CCN(CC(=O)Nc3ccccc3C(=O)NCc3ccccc3)CC2)cc1,u,u,u,56µM*,0,45µM*
COc1ccc(NS(=O)(=O)c2cc(N)ccc2N2CCCC2)cc1,-20%,x,u,56µM*,-23,x
CCC(C)NC(=O)C1(NC(=O)Nc2ccccc2)CCCCC1 (stereo not given),16%,7%,u,18µM*,-28,-4%
CC(N1CCOC1=O)S(=O)(=O)c1ccccc1 (stereo not given),x,u,58%,-11%,1,50µM*
C(=NN1CCCCCC1)c1ccccc1,x,x,-33%,u,9,x
COc1ccccc1NS(=O)(=O)c1ccc2oc(N)nc2c1,x,25µM*,-9%,-8%,-2,2%
CCOCc1cc(CN2CCN(c3cccc(Cl)c3)CC2)c(O)c2ncccc12,x,-16%[59 µM],23%,40µM*,x,13µM*
CCn1c(C)cc(/C=C2\NC(=O)N(CC(=O)Nc3cccc(C)c3)C2=O)c1C,-7%,u,11%,-19%,-9,u
CN(Cc1cccs1)c1ncnc2ccc(-c3ccc4cnn(C)c4c3)cc12,x,x,x,-32%,x,x
CSc1ccc(CCNC(=O)c2csc3c2CCCCC3)cc1,x,14%[59 µM],17%,-11%,x,0%
CCOc1ccc(C(=O)N2CCC(c3nnc(-c4ccccc4OC)o3)CC2)cc1,x,-45%[59 µM],26%,-11%,x,-5%
CCCN1Cc2cccc(C(=O)Nc3ccccc3F)c2C1=O,x,3%[59 µM],22%,-3%,x,8%
CCC(C)(C)C1CCC(=NNS(=O)(=O)c2ccc(C)c([N+](=O)[O-])c2)CC1 (stereo not given),12%,13µM*,39%,2%[57.1 µM],1,-29%
COc1ccc(-n2c(=O)c3c4c(sc3n(C)c2=O)CN(C(C)=O)CC4)cc1,x,-1%[59 µM],29%,5%,x,-2%
CCc1c(C(C)S(=O)(=O)c2ccccc2)[nH]c(=O)n1CC (stereo not given),4%,3.5µM*,-32%,u,-28,-13%
Oc1ccc(N2CCN(Cc3c(-c4ccccc4)nc4ccccn34)CC2)cc1,x,10µM*,u,14µM*,-25,u
COc1ccc(N2CC(O)=C(c3nc(-c4ccc(Br)cc4)cs3)C2=N)cc1,-7%,5%,29%,-10%,2,-14%
CC1Cc2ccccc2N1S(=O)(=O)c1nnc(NC(=O)c2ccccc2Br)s1 (stereo not given),x,-33%[59 µM],26%,-34%,x,-30%
COc1ccc(C2c3cccn3CCN2S(=O)(=O)c2ccc([N+](=O)[O-])cc2)cc1 (stereo not given),x,13µM*,-4%,-35%,x,u
Cc1sc(NC(=O)c2cc(-c3ccc(Cl)cc3)nc3ccccc23)c(C(N)=O)c1C,-4%,13µM*,u,-14%,u,2%
Cc1ccc(NC2=NCC(=O)N2Cc2ccccc2)c(C)c1,24%,-18%[59 µM],21%,-17%,-17,11%
CCOc1ccc(N2C(=O)c3cccnc3C2Nc2ccc(C)c(C)c2)cc1 (stereo not given),x,89µM*,3%,-20%,-10,-31%
CCOc1ccc(N2CC(c3nc4ccccc4n3CCCOc3ccc(OC)cc3)CC2=O)cc1 (stereo not given),x,u,5%,u,x,u
SMILES,L3MBTL1 block,G9a inh,HP1b binding inh,JMJD2A Tudor,PI5P4Ka inh,BAZ2B inh
CCc1nnc(NC(=O)c2nc(S(=O)(=O)Cc3cccc(C)c3)ncc2Cl)s1,x,45µM*,-15%[57 µM],2.8µM*,-27,u
N=C(N)c1ccc(N=Nc2c(O)ccc3c2[nH]c2ccccc23)cc1,x,x,71µM*,56µM*,-71*,x
Cc1cc(C)n2c(Nc3ccc4c(c3)OCCO4)c(-c3ccco3)nc2n1,x,50µM*,x,x,x,u
O=C(CSc1ccc(-c2ccco2)nn1)NC1CCCCC1,x,45µM*,0%,u,u,50µM*
COc1ccc(/C=N/NC(=O)c2ccccc2O)cc1Cn1cc([N+](=O)[O-])cn1,8%,10%,29%,-6%[11.4 µM],-6,-4%
CCOc1ccc(N2C(=O)CS(=O)(=O)C23C(=O)N(Cc2cccc(Cl)c2)c2ccccc23)cc1 (stereo not given),x,-40%[59 µM],6%,-29%,x,-2%[57.1 µM]
COc1ccc(N2C(=O)C(CC(=O)Nc3ccc(F)cc3)N(CCC3=CCCCC3)C2=O)cc1 (stereo not given),x,0%[59 µM],37%,1%,x,4%
COc1ccc(Cl)cc1NC(=S)NCc1cccnc1,-7%,-30%,46%,-2%,-1,-22%
COc1ccc2c(c1)c1nnc(SC(C)C)nc1n2C,x,x,25%,-26%,x,x
O=C(CSc1nncc(=O)[nH]1)NCc1ccccc1,6%,56µM*,0%,40µM*,-28,u
CCCCC1Cc2[nH][nH]c(=O)c2C(c2ccc(Cl)cc2)O1 (stereo not given),x,x,x,x,-6,x
Cc1[nH]c2ccc(F)cc2c1CCN(Cc1cccnc1)C(=S)Nc1ccc(F)cc1,-11%,u,13%,u,-8,10%
O=C(CN1CCN(c2ccccn2)CC1)NCCc1ccccc1,1%,11%[59 µM],46%,-14%[11.4 µM],0,3%
COC(=O)C1=C(NC(=O)CCCCl)CCS1,3%,-20%[59 µM],17%,-22%,-15,-34%
O=C1Cc2ccccc2C(=O)N1Cc1ccccc1,x,50µM*,33%,-6%[11.4 µM],-17,-33%
O=C(CNC(=O)c1ccncc1)OC(C(=O)Nc1cc(C(F)(F)F)ccc1Cl)c1ccccc1 (stereo not given),x,x,x,-19%,x,x
COCCCNc1ccn2nc(-c3ccc(Cl)cc3)cc2n1,x,x,x,x,4,x
COc1ccc(Cl)cc1NC(=O)CN(c1cc(C)cc(C)c1)S(=O)(=O)c1c(C)n[nH]c1C,x,8%[59 µM],31%,-20%,x,x
Cc1cccc(CN2CCN(c3ccccn3)CC2)c1,x,x,u,3.2µM*,0,x
